# PAD4 inh – inhibitors of human PAD4 | Q9UM07 | recombinant PAD4, RCA probe fluorescence polarization | inhibition, % at 6.36 µM | 0.41% of 330,000 active;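 active means percent inhibition above a cutoff equal to the mean of all tested compounds plus 3 SD, cut at about 15% in these data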
# PME-1 primary – PME-1 (human) inhibition; Q9Y570; recombinant PME-1, FP-Rh probe fluorescence polarization; inhibition, % at 5.9 µM; 0.53% of 320,000 active; AID 2130;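 active means inhibition above the campaign mean of all compounds plus 3 SD, cut at about 26% in these data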;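 further: competitive labeling of PME-1 active site by serine hydrolase directed probe; inhibitors block probe labeling so polarization falls and inhibition rises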
# Target sequence (Q9Y570 whole entry, looked up): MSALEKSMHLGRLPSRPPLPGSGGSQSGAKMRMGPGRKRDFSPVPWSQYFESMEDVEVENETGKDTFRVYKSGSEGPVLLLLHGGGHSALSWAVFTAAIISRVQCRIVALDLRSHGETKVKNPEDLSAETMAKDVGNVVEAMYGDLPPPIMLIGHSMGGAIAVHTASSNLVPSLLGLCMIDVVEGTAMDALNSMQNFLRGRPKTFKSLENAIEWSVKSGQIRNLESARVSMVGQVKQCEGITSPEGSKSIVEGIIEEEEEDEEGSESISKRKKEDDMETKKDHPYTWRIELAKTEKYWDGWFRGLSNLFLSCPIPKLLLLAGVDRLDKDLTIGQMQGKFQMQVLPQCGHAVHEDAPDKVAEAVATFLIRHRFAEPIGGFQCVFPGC
# Fam108B counter – counter-screen for RBBP9 inhibitors: inhibitors of mouse Fam108B; recombinant Fam108B, FP-Rh probe fluorescence polarization; inhibition, % at 9.51 µM; 0.33% of 300,000 active; AID 1947;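 active means inhibition above the screen mean inhibition plus 3 SD, computed separately per campaign, cut at about 18% in these data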;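 further: inhibitors lower polarization as less probe binds the enzyme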
# LYPLA2 inh – blocks human lysophospholipase 2, a PME1 counter-screen | O95372 | recombinant LYPLA2, FP-Rh probe fluorescence polarization | inhibition, % at 5.9 µM | 0.38% of 320,000 active | AID 2177;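 active means inhibition above the screen-wide mean plus 3 SD, limit set per campaign, cut at about 26% in these data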
# GSTO1 inh – GSTO1 inhibition, counter-screen for RBBP9 inhibitors | P78417 | recombinant GSTO1, activity-based probe fluorescence polarization | inhibition, % at 5.96 µM | 1.1% of 300,000 active | AID 1974;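 active means inhibition above the campaign mean inhibition plus 3 SD, cut at about 35% in these data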
# LYPLA1 inh – counter-screen for PME1 inhibitors: inhibitors of human LYPLA1 | O75608 | recombinant LYPLA1, FP-Rh probe fluorescence polarization | inhibition, % at 5.9 µM | 0.16% of 320,000 active | AID 2174;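 active means inhibition above the mean of all tested compounds plus 3 SD, set per campaign, cut at about 14% in these data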;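 further: inhibitors block serine hydrolase probe labeling of LYPLA1 so polarization falls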
# Target sequence (O75608 whole entry, looked up): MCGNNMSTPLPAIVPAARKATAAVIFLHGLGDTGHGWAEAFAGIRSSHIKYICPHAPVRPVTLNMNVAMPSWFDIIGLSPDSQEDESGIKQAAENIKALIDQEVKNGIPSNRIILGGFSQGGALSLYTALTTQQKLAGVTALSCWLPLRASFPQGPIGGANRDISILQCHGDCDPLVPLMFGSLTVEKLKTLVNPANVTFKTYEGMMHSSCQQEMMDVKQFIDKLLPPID
# A number is an active result; – = inactive; · = no result shown. Rows were chosen to be rich in hits. Some 1.8% of all compounds tested hit in one or more screens of this group.
SMILES,PAD4 inh,PME-1 primary,Fam108B counter,LYPLA2 inh,GSTO1 inh,LYPLA1 inh
C/C(N)=N\S(=O)(=O)c1ccc(Cl)cc1,–,–,–,–,36,–
Cc1ccc(N(C(=O)c2csnn2)C(C(=O)NC2CCCCC2)c2cccnc2)cc1C (centres undefined),–,–,–,–,–,–
CC(=O)Cc1cc(O)c2ccccc2c1OC(=O)c1ccc(Br)cc1,–,28,–,–,–,–
CC1=CC(=Nc2c(C)n(C)n(-c3ccccc3)c2=O)C=C(C)C1=O,–,–,–,–,50,–
CC#CCN1c2ccccc2[C@]23C[C@@H](C(=O)OC)N(C(=O)c4cc(C)oc4C)C2=NC(C(=O)OC)=C(C(=O)OC)[C@H]13,–,28,–,–,–,–
CCCCn1c(NC(C)=O)c(C#N)c2nc3ccccc3nc21,–,–,–,–,–,–
CCN(C(=O)COC(=O)c1ccccc1NCCO)C1CCS(=O)(=O)C1 (centres undefined),–,–,–,–,–,–
Cc1nnc(-c2ccccc2)c(=O)n1/N=C/c1c(O)ccc2ccccc12,–,–,–,–,39,–
CC(=O)NC1=C(NC2CCS(=O)(=O)C2)C(=O)c2ccccc2C1=O (centres undefined),–,–,–,–,–,–
O=C(NC1C(=O)NNC1c1ccc(Cl)cc1)c1ccc(F)cc1 (centres undefined),–,–,–,37,–,–
COc1cccc(NC(=O)C2CCC(CNS(=O)(=O)c3ccc4c(c3)CC(C)N4C(C)=O)CC2)c1 (centres undefined),–,–,–,–,35,–
CCS(=O)(=O)C1=NN2C(=N)/C(=C\c3ccc(OC(=O)c4ccco4)c(OC)c3)C(=O)N=C2S1,–,–,–,–,–,–
CC(=O)Nc1ccc(S(=O)(=O)Nc2ccc3c(c2)CCC3)cc1,–,–,–,–,35,–
c1ccc(-c2oc3ncnc(NCCCn4ccnc4)c3c2-c2ccccc2)cc1,–,–,–,–,37,–
CNC(=O)c1c(NC(=O)c2ccc(S(=O)(=O)N3CCCC3)cc2)sc2c1CCN(C(C)C)C2,–,34,–,–,–,–
C/C(=N\Nc1cccc([N+](=O)[O-])c1)c1ccccc1O,–,45,–,–,–,–
O=C(O)c1ccc2c(c1)C(=O)/C(=C/c1ccccc1)C2=O,–,–,–,–,56,–
COCCN(C(=O)CCN1C(=O)C2CC=CCC2C1=O)c1c(N)n(CC(C)C)c(=O)[nH]c1=O (centres undefined),–,–,·,–,·,–
COc1ccc(N2C(=O)c3ccc(C(=O)Nc4ccccc4OC)cc3C2=O)cc1,–,–,–,–,–,–
COc1ccc(CN2CCN(Cc3c[nH]c4ccccc34)CC2CCO)c(F)c1 (centres undefined),–,–,–,–,–,–
CCc1ccc(N2C(=O)CC(N3CCN(Cc4ccc5c(c4)OCO5)CC3)C2=O)cc1 (centres undefined),–,–,–,–,–,–
O=C(Nc1cc(S(=O)(=O)N2CCCCCC2)ccc1OCC(F)(F)F)c1cnccn1,–,–,·,–,·,–
COc1ccc(NC(=S)NNc2ccc(C(=O)O)cc2)cc1,–,–,–,–,–,–
Cc1noc(C)c1NC(=O)N(C)C[C@H]1Oc2ccc(NS(=O)(=O)c3cn(C)cn3)cc2C(=O)N([C@H](C)CO)C[C@@H]1C,–,·,·,·,·,·
Cc1nc(SCC(=O)NCC2CCCO2)[nH]c(=O)c1C (centres undefined),–,–,–,–,–,–
SMILES,PAD4 inh,PME-1 primary,Fam108B counter,LYPLA2 inh,GSTO1 inh,LYPLA1 inh
CCOc1ccc(C2NCCc3cc(OC)c(OC)cc32)cc1OC (centres undefined),–,–,–,–,–,–
CCCn1c(N)c(N2CCCCC2)c(=O)n(CC(=O)Nc2cccc(S(=O)(=O)N(C)C)c2)c1=O,–,·,·,·,·,·
COc1ccc(CNCCc2ccc(Cl)cc2)cc1OCc1ccccc1,–,–,–,–,–,–
O=C1CC(Nc2ccc(N3CCOCC3)cc2)C(=O)N1c1ccccc1 (centres undefined),–,–,–,–,–,–
O=C(/C=C/c1cccs1)Nc1nc(-c2ccccc2)cs1,–,–,–,–,–,–
O=C(O)c1cc(Nc2cc(Cl)c3nonc3c2[N+](=O)[O-])ccc1O,–,–,–,–,36,–
Cc1nnc(C)n1/N=C/c1c(O)ccc2ccccc12,–,–,–,–,–,–
CC(=O)NCc1ccc(C(=O)CCl)s1,–,–,–,–,78,–
COc1cccc(NC(=O)Nc2ccc3c(c2)N(C)C(=O)CS3)c1,–,32,–,–,–,–
CCOC(=O)c1ccc(N2NC(=O)/C(=C/c3ccc(OC(=O)c4ccco4)c(OC)c3)C2=O)cc1,–,–,–,–,37,–
O=C(CCc1ccccc1)Nc1ccc2c(c1)C(=O)OC2,–,–,–,–,–,–
Cc1nc2ccccc2c(=O)n1/N=C/c1ccc2ccccc2c1O,–,–,–,–,67,–
CN(C)S(=O)(=O)c1ccc(Nc2ccc(-c3ccc4c(c3)OCCO4)nn2)cc1,–,–,–,–,–,–
C/C(=N\NC(=O)c1cccc(N/N=C(\C)c2cc(O)ccc2O)c1)c1cc(O)ccc1O,–,–,30,–,–,–
COc1ccc(Cl)cc1C(=O)NNC(=O)CCNS(=O)(=O)c1ccccc1,–,·,·,·,·,·
COc1ccc(Br)cc1CN1CCN(C(=O)c2cccc(F)c2)CC1,–,–,–,–,–,–
Cc1cc(C(=O)COc2ccccc2C(N)=O)c(C)n1C,–,–,–,–,–,–
Nc1c(C(=O)O)ccc2c1C(=O)c1ccccc1C2=O,–,–,–,–,–,–
O=C(Nc1ccc(N2CCN(C(=O)c3ccco3)CC2)cc1)c1ccc(Br)cc1,–,–,–,–,–,–
O=C(CN1CCCC1)Nc1cc(C(F)(F)F)ccc1Cl,–,–,–,–,–,–
COc1ccc(OC)c(-c2nn(-c3ccccc3)cc2C(=O)NCC(c2ccco2)N2CCCC2)c1 (centres undefined),–,–,·,–,·,–
CC1(C)Cc2c(sc3nc(SCC(=O)O)[nH]c(=O)c23)CO1,–,–,–,–,36,–
Oc1ccc(/C=N/Nc2nc(N3CCCC3)nc(N3CCCC3)n2)cc1O,–,–,–,–,56,–
C=C(C)CCC(C)N1CCC(n2nccc2NC(=O)CCCc2ccccc2)CC1 (centres undefined),–,–,–,–,–,–
O=C1NC2(CCCCCC2)C(=O)N1Cc1cccc([N+](=O)[O-])c1,–,–,–,–,–,–
C/C(=N/Nc1ccc(C(=O)O)cc1)c1ccc(O)c(O)c1O,–,–,–,–,45,–
O=C(Nc1ccc(N2CCN(C(=O)c3ccco3)CC2)c(Cl)c1)c1cccnc1,–,–,–,–,–,–
Cc1cc(C(=O)Nc2ccccc2Cl)n(-c2ccccc2)n1,–,–,–,–,–,–
CCN1/C(=C/C=C/c2oc3ccc4ccccc4c3[n+]2CC)Oc2ccc3ccccc3c21,–,–,118,–,–,58

# Bioassay records from PubChem.
